Assay outcomes from PubChem.
The sample as a whole holds a higher share of hits than the screen did.
Pf Dd2 growth: Plasmodium falciparum Dd2 growth inhibition. P. falciparum Dd2 growth, SYBR Green, 72 h. actives 4.3% (n = 120,000). Potency, µM (doses to about 28.9 µM), hits mostly inhibitors; active = well fitted inhibition curve with a large enough effect; also: nearly all actives have a fitted effect of over 65% in size
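Readout: SYBR Green fluorescence, 485 nm excitation, 535 nm emission, after ~16 h lysis at 37C. Before that, Dd2-infected red cells (2.5% hematocrit) grew 72 h with compound, 29 uM top final concentration.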
A number is an active result; n = inactive; [ ] = dose if it differs, or a comment.

SMILES | Pf Dd2 growth
CCn1ccc(C(=O)N2CCc3nnc([C@@H]4C[C@@H](O)CN4C)n3CC2)n1 | n
COc1cc2c(c(OC)c1)C(c1cc(OC)c(OC)c(OC)c1)CC(=O)N2 (stereo not given) | n
CCN(CCCNC(=O)c1cc2c(=O)n(CC)c3ccccc3c2s1)c1ccccc1 | n
Cc1cnc(CC2CCN(S(=O)(=O)c3ccc(C#N)cc3)C2)n1C1CC1 (stereo not given) | 10µM
CC(C)(C)OC(=O)N1CC(N2CCCCC2)C1 | n
CCNC(=O)N1CCC(N2C(=O)C3(CCCC3)C2c2ccccc2)CC1 (stereo not given) | 11.2µM
C#CC(C)(CC)NC(=O)c1cnn2c(C(F)F)cc(-c3ccccc3OC)nc12 (stereo not given) | n
CC(C)CCNC(=O)c1cccnc1N1CC2CC(C1)[C@H]1CCCC(=O)N1C2 (stereo not given in full) | n
C[S+](=O)([O-])N1C[C@H](C(=O)N2CCN(c3ccccn3)CC2)C[C@@H]1c1ccc(F)cc1 | n
Cc1oc2c(c1C(=O)N1CCN(c3ccccc3)CC1)CN(Cc1ccccc1)CC2 | 5µM
O=C(CCc1ccccc1)N1CCCC(Cc2nc(C3CCOCC3)no2)C1 (stereo not given) | n
CSc1nc2c([nH]c3ccccc32)c(=O)n1-c1ccc(C)cc1 | n
CCN1CCN(c2ncc3c(n2)CCN(Cc2cc(Br)cs2)C3)CC1 | 13µM
OC(CNc1nccc(-c2cccnc2)n1)COc1ccc(Cl)cc1 (stereo not given) | 14.1µM
O=C(NCC(c1cccnc1)N1CCOCC1)C(=O)Nc1ccc(Cl)cc1 (stereo not given) | n
COc1ccc([C@@H]2CN(C(=O)CN3C(=O)CNC3=O)C[C@H]2NC(C)=O)cc1 | n
COC(=O)c1ccccc1C(=O)N1CCCC(N2CCN(c3ccc(F)cc3)CC2)C1 (stereo not given) | n
CCc1ccc(OCC(=O)c2ccc3c(c2)N(CC(=O)NCCCOC)C(=O)CO3)cc1 | n
COc1ccc(C(=O)N[C@@H]2CN(C)C[C@H]2CN(C)C)c(C)c1 | n
CN(C)c1ccc(CN2CCc3nc(N4CCN(c5ccccn5)CC4)ncc3C2)cc1 | 13µM
Cc1cc(C)c(CNC(=O)c2cc(-c3ccccc3F)cc3c2OCCN3C)c(=O)[nH]1 | 6.31µM
Cc1cc(C)cc(Oc2nc3ccccn3c(=O)c2/C=C(\C#N)c2nc3ccccc3s2)c1 | n
CN(CC1CCOC1)C(=O)Cc1cccc(F)c1 (stereo not given) | n[5.79 µM]
COc1ccc(C(=O)N[C@@H]2CCC[C@@H]2C(=O)N2CCCCC2)cc1 | n
N#Cc1ccc(C(=O)N2CCc3[nH]nc(C(=O)NCCCc4ccccc4)c3C2)cc1 | n
SMILES | Pf Dd2 growth
Cn1cnc(S(=O)(=O)N2CCCC(C(=O)NCCC3=CCCCC3)CCNC(=O)CC2)c1 (stereo not given) | n
CC(C)CN1C(=O)c2cccn2CC1CNC(=O)c1ccco1 (stereo not given) | n
COc1ccccc1N1CCN(C2CCCN(C3CCN(Cc4ccccc4)CC3)C2)CC1 (stereo not given) | 12.6µM
Cc1ncc2c(n1)CCCN(CC(=O)N1CCCC1)C2=O | n
O=C(N[C@H](c1cccs1)C1CC(O)C1)C1CCN(C2CCOCC2)CC1 (stereo not given in full) | n
COCCCNc1nc(-c2c(C)noc2C)cc2cc(CN(C)C)oc12 | n
CCOCC1(C)COc2ccc(C(=O)N(C)c3ccccc3)cc2N1 (stereo not given) | n
O=C(C1Cn2cccc2C(=O)N1Cc1ccccc1)N1CCc2ccccc2C1 (stereo not given) | n
COCCNC(=O)c1ccc2c(c1)N(C)C(CC(=O)NCc1ccon1)CO2 (stereo not given) | n
O=C1NCCCCCCN(C(=O)c2ccoc2)[C@H]2C[C@H](C(=O)N3CCN(c4ccccn4)CC3)C[C@@H]12 | n
COc1cccc(C(=O)N2[C@@H]3CC[C@H]2CC(NC(=O)c2ccncc2)C3)c1 (stereo not given in full) | n
COc1ccc(OC)c(CN2CCc3ncc(C(=O)NCc4ccccc4)n3CC2)c1 | n
O=C(Nc1ccccc1)N1CCC(c2nc(CCOc3ccc(F)cc3)no2)C1 (stereo not given) | n
O=C(CC[C@@H]1CNC(=O)[C@@H]2C[C@H](NCc3cccc(Cl)c3)CN12)NCc1ccc(F)cc1 | n
Cc1ccc(CN2C(=O)[C@@H]3C[C@@H](O)CN3C3(CN(C4CCOCC4)C3)C2=O)o1 | n
O=C(Nc1ccccc1Cl)N1CCC(Oc2ncccc2C(=O)N2CCOCC2)C1 (stereo not given) | n
NC(=O)[C@@H](Cc1ccccc1)NC(=O)C1=C[C@@H](NC(=O)c2cccnc2)[C@@H](O)[C@H](O)C1 | n
CCNC(=O)N1CCC(Cc2ccc(C(=O)NCCN3CCN(CC)CC3)cc2)CC1 | n
COc1ccc(-c2noc(-c3cccn3CC(=O)NCCc3ccccc3)n2)cc1F | 0.25µM
CC1(COc2ccc(-c3nc(COc4ccccc4)no3)cn2)CCCNC1 (stereo not given) | n
Cc1ccc(CN2CCCN(S(C)(=O)=O)C(c3ccccc3)CC(=O)NCC2)o1 (stereo not given) | n
COc1cccc(CN2CCC3(CC2)CN[S+](=O)([O-])c2ccccc2N3)c1 | n
NC(=O)C1CCN(C(=O)c2ccc3c(c2)N(Cc2cccc(Cl)c2)C(=O)c2ccccc2S3(=O)=O)CC1 | n
Cc1ccc(N2C(=S)N[C@H]3[C@@H](O)[C@H](O)C[C@@H](C(=O)N4CCCCC4)[C@H]32)cc1 | n
COc1ccc(CCN2C(=O)N(c3ccc(C)cc3)C(=O)C2CC(=O)Nc2ccc(F)cc2)cc1 (stereo not given) | n
